Inhibition data for 94 compounds are collected here from PubChem BioAssay AID463195 (Sanford-Burnham Center for Chemical Genomics, 2010).

Out of some 330,000 compounds screened, about 4,600 (1.4%) were called active. This excerpt belongs to a sample that is enriched for actives. Unmarked numbers belong to inactive results.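 The calls were made as follows: active = inhibition of 40% or more at the single tested concentration; inactive = the rest.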

The assay in a line: growth inhibitors of isogenic TIM10 control yeast, primary screen, counter-screen for tim10-1 yeast inhibitor project, luminescence, uHTS (AID 463195).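 Also: wild-type TIM10 isogenic control strain grown at permissive 25 °C; 0% = DMSO yeast wells and 100% = minimal medium wells without yeast.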 The conditions noted are these: S. cerevisiae TIM10 strain growth, BacTiter-Glo luminescence, 24 h; at 10 µM; active compounds read high. On the technique in general: A counterscreen serves to expose hits that act by an unwanted route or on another target.
In general, inhibition refers to the drop in the measured response relative to a control, in per cent. As for `Cc1cccc(NC(=S)Nc2ccc(Cl)c(Cl)c2)c1`, the inhibition was 24.3%.
Consider `O=C(Nc1nnc(SCc2c(Cl)cccc2Cl)s1)C1CCCO1` (centres undefined), for which the inhibition was 43% (active).
For `Cc1ccc(-n2cnc3ncnc(-c4ccccc4)c32)cc1`, the inhibition was -13%.
On to `O=C(Nc1ccc(O)cc1)c1ccc(NC(=O)c2ccco2)cc1`, for which the inhibition was -7.64%.
For `Cc1ccc(-c2ccnc3nc(Sc4ncc(C(F)(F)F)cc4Cl)nn23)cc1`, the inhibition is 42.2% (active).
Consider `CC1CCC(NC(=O)C2c3ccccc3C(=O)N2Cc2ccc3c(c2)OCO3)CC1` (centres undefined), for which the inhibition is 0.084%.
For `COc1ccc(CCNC(=O)CSc2nnc(-c3cccc(F)c3)o2)cc1OC` the value was 1.74%.
As to `CCOC(=O)N1CCC(N2Cc3cccc(C(=O)Nc4c(C)cccc4CC)c3C2=O)CC1`, the inhibition was 15.7%.
As to `COc1ccc(C(=O)Nc2ccccc2C(=O)N/N=C/c2ccccc2OC)cc1`, the inhibition is 64.2% (active).
In the case of `O=[N+]([O-])c1ccc2c(c1)Nc1nc3ccccc3nc1N2`, the inhibition was 79.8% (active).
As to `C=C(C)COc1ccc(-c2ncncc2-c2ccc(OC)cc2)c(O)c1`, the inhibition is 17.4%.
As to `CCc1nc2sc(C(=O)O)c(N)c2c2c1CCCC2`, the inhibition is -94.9%.
For the compound `O=C(Nc1cccc(NC(=O)N2CCN(c3ccccc3)CC2)c1)N1CCN(c2ccccc2)CC1`, the inhibition is -4.11%.
Regarding `CCOC(=O)c1ccc(N2C(=O)CC(N3CC(C)OC(C)C3)C2=O)cc1` (centres undefined), the inhibition is 8.24%.
For the compound `Cc1cc2oc(=O)cc(CN3CCN(S(=O)(=O)c4cccs4)CC3)c2cc1C(C)C`, the inhibition was -1.14%.
For the compound `Cc1[nH]c2ccccc2c1C(=O)CSCC(=O)O`, the inhibition is 13.1%.
In the case of `COc1cc(/C=N/n2c(C)n[nH]c2=S)ccc1OCc1ccccc1`, the inhibition was 8.61%.
The result for `O=C(NOCc1ccccc1)c1cccc([N+](=O)[O-])c1` reads 0.85%; that for `COc1cc(SC)ccc1C(=O)NNC(=O)C1COc2ccccc2O1` (centres undefined), -2.79%.
For `COCC1CCCN(Cc2cn[nH]c2-c2cc3ccccc3o2)C1` (centres undefined) the value was -1.56%; for `FC(F)(F)c1cnc(Oc2ccccc2-c2nnc(-c3ccc(Cl)cc3)o2)c(Cl)c1`, 92.4% (active).
For `Cc1c(NC(=O)C(C)OC(=O)c2c3c(nc4ccccc24)CCC(C)C3)c(=O)n(-c2ccccc2)n1C` (centres undefined) the value was -6.65%.
`CCN1CCN(c2ccc(NC(=O)c3cnccn3)cc2)CC1`: the inhibition was -4.6%.
In the case of `COc1ccc2oc(=O)cc(CN3CCOCC3)c2c1`, the inhibition is -8.83%.
For `O=C(Nc1cccc(CCc2ccccn2)c1)c1ccc(Cl)cc1`, the inhibition is 1.78%.
On to `CC(=O)Nc1ccc(/C=C/C(=O)c2ccccc2)cc1`, for which the inhibition was 26.1%.
Consider `COc1ccc(-c2oc3ncnc(NCCCO)c3c2-c2ccc(OC)cc2)cc1`, for which the inhibition was 17.8%.
`CC(=O)C1=C(O)C(=O)N(c2cccnc2)C1c1ccc([N+](=O)[O-])cc1` (centres undefined): the inhibition is -3.83%.
Turning to `S=C(Nc1cccc(Cl)c1)Nc1ccc2c(c1)OCCO2`, the inhibition was 20.4%.
In the case of `Cc1ccccc1N1CC(C(=O)Nc2nnc(SCCC3OCCO3)s2)CC1=O` (centres undefined), the inhibition is 4.72%.
For `O=S(=O)(c1ccccc1)N(Cc1cccc(F)c1)c1ccccc1`, the inhibition is 3.1%.
For `O=C(N/N=C/c1ccc(Cl)cc1)c1nc2ccc([N+](=O)[O-])cc2c(=O)[nH]1` the value was -0.404%.
On to `O=C(OCCOCn1cc(Br)c(=O)[nH]c1=O)c1ccccc1`, for which the inhibition was -12.6%.
Consider `CC1=NN(c2ccc(Cl)c(C(=O)O)c2)C(=O)/C1=C/c1ccc(-c2ccccc2[N+](=O)[O-])o1`, for which the inhibition is 12.6%.
`CN1C(=O)/C(=N/OC(=O)c2ccccc2Br)c2ccccc21`: the inhibition was 68.9% (active).
For `O=C(c1cc(COc2cccc(C(F)(F)F)c2)on1)N1CCSCC1` the value was 19.8%; for `CCCCN(CC)C(=O)CN(C)S(=O)(=O)c1cccc2nsnc12`, -12.4%; for `Cc1ccc(N(CC(O)CN2CCCC2)S(=O)(=O)c2ccccc2)cc1` (centres undefined), -2.21%.
For the compound `COc1nc(NC2CCCCC2)nc(N2CCCCCC2)n1`, the inhibition was 40% (active).
In the case of `CC(=O)c1ccc(OC(=O)N2CCOCC2)cc1`, the inhibition is 9.97%.
With `C=C(C)COc1ccc(-c2n[nH]c(C)c2-c2ccccc2)c(O)c1`, the inhibition was 45.6% (active).
As for `N#C/C(=C\c1ccc(O)c(O)c1)C(=O)NCc1ccccc1`, the inhibition is -1.33%.
As for `c1ccc2c(c1)CSc1sccc1C2=C1CCNCC1`, the inhibition was 1.38%.
Regarding `CC(/C=N/NC(=O)c1cc(-c2ccc3ccccc3c2)n[nH]1)=C\c1ccco1`, the inhibition is 45.8% (active).
On to `CCc1cccc(NC(=O)C2CCCN(S(=O)(=O)c3ccc4[nH]c(=O)ccc4c3)C2)c1` (centres undefined), for which the inhibition was -4.86%.
For the compound `CCOC(=O)c1ccc(N2C(=O)CC(N3CCC(C(=O)OCC)CC3)C2=O)cc1` (centres undefined), the inhibition was 41.3% (active).
For `Cc1cc(N=Nc2ccc3ccccc3c2)ccc1O`, the inhibition is 74.2% (active).
For the compound `NS(=O)(=O)c1ccc(NC(=S)Nc2ccc(Br)c(Cl)c2)cc1`, the inhibition is 42.9% (active).
On to `Cc1c(NC(=O)Nc2ccccc2Cl)sc(=S)n1C`, for which the inhibition was 2.45%.
On to `COc1ccc(Nc2nc(N)nc(CSC(=S)N3CCC(C)CC3)n2)cc1`, for which the inhibition was 44.5% (active).
The result for `O=C(/C=C/Nc1ccccc1)c1cnc(-c2ccccc2)s1` reads 3.58%.
On to `CC1CCN(C(=O)c2cc3nc(C4CC4)cc(C(F)(F)F)n3n2)CC1`, for which the inhibition was 16.4%.
Take `Cc1[nH]c(=O)c(C(=O)/C=C/c2ccccc2)c2c1CCCC2`: the inhibition was 45% (active).
Consider `CN(C)C(=O)CCC(=O)N1CCCCC1C(=O)Nc1ccc(Oc2ccccc2F)cc1` (centres undefined), for which the inhibition is 3.39%.
Take `O=C(Nc1nnc(CCOCCOCCc2nnc(NC(=O)c3ccco3)s2)s1)c1ccco1`: the inhibition is -7.13%.
Regarding `Oc1ccc(-c2cccc(-c3ccc(O)cc3)c2)cc1`, the inhibition is -32.3%.
For `CCCN(CC1COc2ccccc2O1)C(=S)Nc1ccc(C)cc1` (centres undefined) the value was 30.5%.
In the case of `Cc1ccc(NC(=O)c2cc(-c3ccccc3O)n[nH]2)cc1C`, the inhibition is 0.905%.
Consider `Cc1ccc(-c2nc(COC(=O)c3c(C)noc3C)cs2)cc1`, for which the inhibition is 1.5%.
Turning to `CC(C)CCNC(=O)C1CCC(CNc2c(N3CCC(C)CC3)c(=O)c2=O)CC1` (centres undefined), the inhibition is 2.16%.
`CCOc1c(OC)cccc1C(=O)NCC1(c2ccccc2)CCCC1`: the inhibition is 27.6%.
For the compound `O=c1oc2ccccc2c(NC2CCCCC2)c1NS(=O)(=O)c1ccc(Cl)cc1`, the inhibition is 21.4%.
For `COC(=O)CN(c1cccc(C(C)=O)c1)S(C)(=O)=O`, the inhibition is 12.6%.
With `O=C(COC(=O)C1CCCCC1)Nc1ccc([N+](=O)[O-])cc1`, the inhibition is 30.8%.
Regarding `COc1ccccc1Nc1nc(N)nc(CSC(=S)N2CCOCC2)n1`, the inhibition is 31.8%.
For `C/C(=N/NC(=O)c1ccncc1)c1ccc2c(c1)OCO2`, the inhibition was -3.5%.
The result for `COc1cccc(OCc2cc(C(=O)N3CCN(C(=O)c4ccco4)CC3)no2)c1` reads 97.6% (active).
As for `CCOCCCN1C(=O)C2C(C(=O)Nc3ccc(OCC)cc3)C3C=CC2(O3)C1C(=O)NC1CCCCC1` (centres undefined), the inhibition is 5.11%.
Consider `OC(c1ccccc1)c1nccn1Cc1ccccc1` (centres undefined), for which the inhibition was 8.31%.
For the compound `Cc1nn(Cc2ccccc2Cl)c(C)c1NC(=O)Cn1nc([N+](=O)[O-])c(Cl)c1C`, the inhibition is 2.84%.
In the case of `COc1ccc(C(=O)COC(=O)c2ccc([N+](=O)[O-])s2)cc1OC`, the inhibition is 60.6% (active).
Take `O=C(NCc1ccccc1)c1ccc(CNc2c(N3CCCC3)c(=O)c2=O)cc1`: the inhibition is 2.83%.
With `Cc1cc(C)n(-c2nc(SCC(=O)N3CCCC3)c3c4c(sc3n2)CCCC4)n1`, the inhibition is 47.4% (active).
On to `CCCC1(C(=O)OCC)NC(c2ccc(N(C)C)cc2)C2C(=O)N(c3ccc4c(c3)OCCO4)C(=O)C21` (centres undefined), for which the inhibition was 4.95%.
`CSc1ccccc1NC(=O)COC(=O)CCCOc1ccc(C)cc1`: the inhibition was -8.29%.
For `COc1cc(C(=O)NCC(=O)N2CC=C(c3ccccc3)CC2)cc(OC)c1OC` the value was 20.4%.
Take `Nc1nonc1-n1nnc(C(=O)N/N=C/c2c[nH]c3ccccc23)c1-c1ccccc1`: the inhibition was 12.9%.
For `CCN(CC)CCNC(=O)c1sc2ncn(CC(=O)Nc3ccc(C)c(Cl)c3)c(=O)c2c1C` the value was -10.3%; for `Cc1cccc(C(=O)NCC(=O)OCC(=O)N(C)CC(=O)Nc2ccccc2Cl)c1`, -5.14%.
`CN(C)Cc1c(O)ccc2occ(C(O)c3ccccc3)c12` (centres undefined): the inhibition was 9.39%.
Take `Cc1ccnc(SCC(=O)Nc2cccc(S(=O)(=O)N3CCOCC3)c2)n1`: the inhibition is -2.35%.
Turning to `COC(=O)C(C)NC(=O)COc1ccc2ccccc2c1` (centres undefined), the inhibition was 4.55%.
With `C/C(=N\NC(=O)C1(C)CC1(Br)Br)c1ccc(C)cc1C` (centres undefined), the inhibition is 10%.
For `O=C(COC(=O)c1cc([N+](=O)[O-])ccc1NCc1ccccc1)NC1CCCCC1`, the inhibition is -9.16%.
Consider `O=C1Cc2cc(S(=O)(=O)Nc3cccc(F)c3)ccc2N1`, for which the inhibition is -1.95%.
Take `CCn1c(/C=C/c2ccc([N+](=O)[O-])o2)nc2ccccc2c1=O`: the inhibition was 49.9% (active).
Consider `O=S(=O)(Nc1cccc(Oc2ccc(Cl)cc2)n1)c1ccc(F)cc1`, for which the inhibition is 37.9%.
The result for `Cc1cc(Cl)nc(NC(=O)Nc2cccc(Cl)c2)n1` reads 3.22%.
For the compound `Cc1cccc(OCC(=O)Nc2ccc(NC(=O)c3ccco3)c(C)c2)c1`, the inhibition is -8.94%.
The result for `Cc1[nH]c2ccccc2c1C(=O)COC(=O)c1c(-c2ccccc2)noc1C` reads 48.3% (active); that for `COC(C[C@@H](O)C[C@H](O)[C@H](C)OCc1ccccc1)OC`, -0.06%.
Take `O=C(CN1CCN(S(=O)(=O)c2ccc(F)cc2)CC1)NC1CC1`: the inhibition is 0.605%.
Turning to `CC(=O)Nc1ccc(S(=O)(=O)N(C)CC(=O)NCCC2=CCCCC2)cc1`, the inhibition is 3.82%.
For the compound `COc1cccc(NC(=O)C(=O)c2cn(CC(=O)N3CCOCC3)c3ccccc23)c1`, the inhibition is 11.5%.
